The full list was thinned out, with hits kept by preference.
ERG Ets-DNA blk: inhibitors of human ERG Ets domain-DNA interaction. hit rate 0.028% among 370,000. Potency, µM (highest dose often 76.9 µM), inactives show at the highest dose FP activity, negative = inhibition, hits mostly inhibitors. fluorescence polarization, His-ERG Ets domain / labelled DNA; active = well fitted inhibition curve with a large enough effect in the polarisation, with a control signal flat; inconclusive = small, poorly fitted or top-dose-only effect, or effect the other way, or a change in a side signal; inactive = no such curve, though single readings can be large or run the other way; the % refers to the polarisation;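 note: polarization taken with two DNA probes labelled with fluorescein and Texas red; potency is the fitted concentration of half-maximal effect; % of control where 0% means no effect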
Target sequence (P11308 whole entry, looked up, the tested form may be a part): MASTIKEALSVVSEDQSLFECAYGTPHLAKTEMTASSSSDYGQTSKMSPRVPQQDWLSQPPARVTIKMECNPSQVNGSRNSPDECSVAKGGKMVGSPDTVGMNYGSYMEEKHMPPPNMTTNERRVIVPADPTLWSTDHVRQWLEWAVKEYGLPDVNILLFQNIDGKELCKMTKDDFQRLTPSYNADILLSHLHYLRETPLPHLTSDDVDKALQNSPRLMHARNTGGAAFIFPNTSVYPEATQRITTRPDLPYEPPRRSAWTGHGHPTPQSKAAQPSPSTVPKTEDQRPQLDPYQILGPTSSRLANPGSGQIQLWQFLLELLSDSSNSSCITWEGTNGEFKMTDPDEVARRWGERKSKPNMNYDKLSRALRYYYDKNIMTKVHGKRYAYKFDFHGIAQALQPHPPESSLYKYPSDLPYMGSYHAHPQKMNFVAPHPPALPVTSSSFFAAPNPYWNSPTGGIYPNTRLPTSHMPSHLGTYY
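His-tagged ERG Ets domain (1 uM in the protein solution; 300mM KCl, 50mM Tris-HCl, 1mM EDTA, 1mM DTT, pH 7.5) received compound, then a probe mix of 5 nM fluorescein-DNA and 100nM Texas-615-DNA. Fluorescence polarization was read for both dyes.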
RORg inh: ROR gamma (mouse) transcription inhibition. hit rate 5.4% among 310,000. Potency, µM (top dose mostly 53.6 µM), for inactives: at the highest dose activity change, negative = inhibition, actives largely listed as inhibitors. Drosophila S2 Gal4-RORgamma UAS-luciferase reporter, 20 h. AID 2551; note: potency is the fitted concentration of half-maximal effect; % is set by controls: 0 for no effect and ±100 for the full control effect; nearly all actives have a fitted effect of over 60% in size
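Schneider cells (Drosophila), stable Gal4 DBD–ROR gamma + UAS-luc; 1 hr cmpd preincubation; Cu2+ induction 700 uM final; 20 hr ambient; luminescence.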
Giardia kill: kills Giardia lamblia; AID 540267; activity change, % at 7.66 µM, hits read low; hit rate 0.15% among 340,000; Giardia lamblia trophozoite viability; in the data active = activity change below about -80%; inconclusive = between about -30% and that limit;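 note: parasites exposed to compound for two days anaerobically before the ATP read; % is set by controls: 0 for no effect and ±100 for the full control effect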
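Luminescence from cellular ATP indicates surviving trophozoites (100 cells/well) following 48 hrs anaerobic compound treatment at 37 deg C; signal develops 15-30 min at room temperature.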
a7 integrin act: integrin-mediated muscular dystrophy alleviation activation; Potency, µM (highest dose often 38.3 µM), without a hit: top-dose activation, hits mostly activators; hit rate 0.064% among 350,000; alpha7betagal myoblasts, beta-gal FDG fluorescence, 48 h; AID 624291;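 note: potency is the fitted concentration of half-maximal effect; 100% = response of the positive control SU9516; nearly all actives have a fitted effect of over 60% in size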
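Alpha7betagal+/- myoblasts (passage 13) were plated 16-24 hr, then exposed to compounds (1:260 dilution of DMSO stock) for 48 hours at 37C. After MPER lysis, β-galactosidase reporter activity was read as FDG fluorescence (ex 480/em 540) after 30 minutes.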
Gal4-VP16 FLuc: inhibits Gal4-VP16 luciferase reporter, ROR gamma counter-screen | Drosophila S2 Gal4-VP16 UAS-luciferase, luminescence, 20 h | Potency, µM (titrated, usually from 53.6 µM), for the others: at the highest dose activity, negative = inhibition, hits mostly inhibitors | hit rate 3.5% among 310,000 | AID 2546;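 note: Gal4-VP16 expression switched on by copper sulfate through the metallothionein promoter; potency is the fitted concentration of half-maximal effect; % is set by controls: 0 for no effect and ±100 for the full control effect; nearly all actives have a fitted effect of over 50% in size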
* marks the source's active call; other numbers are inactive results; ? = inconclusive; . = no result shown; ! = not active in a repeat; [ ] = dose if it differs, or a comment. Unless noted, calls come from the whole dose curve; as a rule, active = well fitted curve in the direction sought with a large enough effect; inconclusive = small, poorly fitted or top-dose-only effect, or another doubt; inactive = no such curve, though single readings can be large; an effect the other way counts as inactive or inconclusive.

SMILES	ERG Ets-DNA blk	RORg inh	Giardia kill	a7 integrin act	Gal4-VP16 FLuc
COc1cc(/C=C2\C(=O)NC(=O)N(c3ccccc3)C2=O)cc(OC)c1OC	-2%	?	11	-12%	7%
Cc1ccc2c(Cl)cc(Cl)c(OCC(=O)N(C(C)C)C(C)C)c2n1	-1%	6.3µM*	4	-2%	1%
O=[N+]([O-])c1ccc(N2CC2)c([N+](=O)[O-])c1	4%	.	?	2%	.
Cc1ccccc1O	13%	22%	3	3%	0%
CN(Cc1ccccc1)Cc1ccccc1OC(=O)N(C)C	-4%	1.4µM*	-11	12%	-1%
CCCCn1cc[n+](C)c1	.	?	.	.	-7%
CC(C)(C)c1cc(O)ccc1O	.	3.5µM*!	.	.	3.2µM*
CSc1ccccc1C(=O)C1CCCN(Cc2cccc(C)n2)C1 (configuration not stated)	2%	4.5µM*	-12	-10%	20µM*
O=C(NC(=S)Nc1ccccc1N1CCCC1)c1ccccc1Br	.	2.8µM*	.	.	2.8µM*
C=CCn1c(-c2ccc([N+](=O)[O-])cc2)n[nH]c1=S	9%	11µM*	-1	19%	?
O=C(c1cccc(Cl)c1)C1CCCN(Cc2cccc3cnccc23)C1 (configuration not stated)	-11%	7.1µM*	-12	-50%	-28%
COc1ccc(OC)c(-n2c(O)c(C=NCc3ccc4c(c3)OCO4)c(=O)[nH]c2=O)c1	-3%	12%[10 µM]	29	15%	-4%
CCCCOC(C)=O	.	3%	.	.	5%
CC(=O)O[C@@H]1[C@@H](O)C2OC3C=C(C)C(=O)[C@@H](O)[C@]3(CO)C1(C)C21CO1 (some centres not stated)	.	0.63µM*	.	.	0.11µM*
COc1cc(OC)cc(C(=O)NC(=S)N2C[C@H]3C[C@H](C2)c2cccc(=O)n2C3)c1	1%	11µM*	0	-5%	-7%
C=CC(N)=O	.	-7%	.	.	6%
